Experimental data: PubChem BioAssay (Tox21)
Inconclusive results are not listed. Activity calls are given as the source filed them. Unless noted, calls follow the shape of the dose curve; as a rule, active = well fitted curve in the direction sought with a large enough effect in the repeat runs; inconclusive = weak or mixed curves; inactive = no such curve, though single readings can be large; an effect the other way counts as inactive or inconclusive.

Experiments:
[1] = qHTS assay to identify small molecule agonists of the vitamin D receptor (VDR) signaling pathway - cell viability counter screen (AID 743224); conditions: VDR-bla HEK293T viability, CellTiter-Glo luminescence, 16 h; series mostly up to 62.6 µM; also: nearly all actives have a fitted effect of over 50% in size; also: potency is read from the fitted curve at half-maximal effect
Procedure, shortened: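 VDR-bla cell line, quantitative HTS format; 16 h compound incubation (37C, 5% CO2); ATP-based CellTiter-Glo luminescence measured in the reporter assay wells.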

[2] = qHTS assay to identify small molecule antagonists of the vitamin D receptor (VDR) signaling pathway - cell viability counter screen (AID 743225); conditions: VDR-bla HEK293T viability, CellTiter-Glo luminescence, 16 h; series mostly up to 61 µM; also: nearly all actives have a fitted effect of over 50% in size; also: potency is read from the fitted curve at half-maximal effect
Procedure, shortened: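 VDR-bla HEK 293T cells, 4 h pre-incubation at 37C, then compound plus 1-alpha,25-dihydroxyvitamin D3 (3 nM final) for 16 h. After the beta-lactamase FRET read, CellTiter-Glo was added to the same wells; luminescence after 30 min at room temperature.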

[3] = qHTS assay to identify small molecule agonists of the NFkB signaling pathway (AID 1159509; active = well fitted curve in the direction sought with a large enough effect in the signal ratio in the repeat runs, not every such curve was filed as active; the % refers to the signal ratio); conditions: NFkB-bla ME-180 cells, beta-lactamase FRET ratio, 5 h; series mostly up to 61 µM
Procedure, shortened: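 NFkB-bla ME-180 cells with a beta-lactamase reporter under an NF-kB response element were plated overnight, treated with compounds in DMSO for 5 hr at 37 C, then loaded with FRET substrate for 1.5 hr at room temperature.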

[4] = qHTS assay to identify small molecule agonists of the NFkB signaling pathway - cell viability counter screen (AID 1159515; calls by dose curve; also: nearly all actives have a fitted effect of over 55% in size); conditions: NFkB-bla ME-180 viability, CellTiter-Glo luminescence, 5 h; series mostly up to 61 µM
Procedure, shortened: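 Viability in NFkB-bla ME-180 cells was measured by CellTiter-Glo luminescence, 30 min room temperature, in wells already treated 5 hr with compounds and read for reporter FRET.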

[5] = qHTS assay to identify small molecule antagonists of the retinoid-related orphan receptor gamma (ROR-gamma) signaling pathway - cell viability counter screen (AID 1159520); conditions: Tet-on RORgamma CHO cells viability, ATP luminescence, 16 h; series mostly up to 92.4 µM; also: nearly all actives have a fitted effect of over 50% in size; also: potency is read from the fitted curve at half-maximal effect
Procedure, shortened: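 Cytotoxicity was read from cellular ATP (CellTiter-Glo luminescence) after 16 hr at 37 C with 1 uM doxycycline induction. The inducer was added 2 hr after compound transfer to Tet-on ROR gamma CHO cells.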

[6] = target: Nuclear receptor ROR-gamma (Homo sapiens) (UniProt P51449); assay: qHTS assay to identify small molecule antagonists of the retinoid-related orphan receptor gamma (ROR-gamma) signaling pathway (AID 1159521; also: nearly all actives have a fitted effect of over 50% in size; also: potency is read from the fitted curve at half-maximal effect); conditions: Tet-on RORgamma CHO cells, RORE-luciferase, 16 h; series mostly up to 92.4 µM
Procedure, shortened: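 Tet-on RORγ CHO cells carrying a ROR response element–luciferase reporter were pretreated with compounds for 2 h, then induced with 1 uM (final) doxycycline hyclate for 16 h at 37 C. Antagonism was read as decreased ONE-Glo luminescence.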

[7] = qHTS assay to identify small molecule agonists of the AP-1 signaling pathway (AID 1159526; calls by dose curve; also: potency is read from the fitted curve at half-maximal effect); conditions: ME-180 AP-1-bla reporter, beta-lactamase FRET ratio, 5 h; series mostly up to 76.8 µM
[8] = qHTS assay to identify small molecule agonists of the AP-1 signaling pathway - cell viability counter screen (AID 1159525; calls by dose curve; also: nearly all actives have a fitted effect of over 55% in size; also: potency is read from the fitted curve at half-maximal effect); conditions: ME-180 (cervical carcinoma) AP-1-bla cells viability, ATP luminescence, 5 h; series mostly up to 76.8 µM
Procedure, shortened: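 Luminescent ATP readout (Cell Titer Glo, 30 min RT), normalised to DMSO and tetra n-octyl ammonium bromide controls. Cells were ME-180 AP-1-bla in 0.5% dialyzed FBS Opti-MEM, with a 5 h, 37 °C compound exposure.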

[9] = qHTS assay to identify small molecule agonists of the endoplasmic reticulum stress response signaling pathway (AID 1159516; active = well fitted activation curve with a large enough effect in the signal ratio in the repeat runs, not every such curve was filed as active; the % refers to the signal ratio); conditions: ESRE-bla HeLa, ER stress beta-lactamase reporter, 5 h; series mostly up to 61 µM
Procedure, shortened: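 ER stress element reporter (bla) in HeLa. 1,500 cells/well, overnight attachment; 5 hr compound; 2 hr RT substrate; dual-emission fluorescence.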

[10] = qHTS assay to identify small molecule agonists of the endoplasmic reticulum stress response signaling pathway - cell viability counter screen (AID 1159517; calls by dose curve; also: nearly all actives have a fitted effect of over 50% in size; also: potency is read from the fitted curve at half-maximal effect); conditions: ESRE-bla HeLa viability, CellTiter-Glo luminescence, 5 h; series mostly up to 61 µM
Procedure, shortened: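 Cells, HeLa ESRE-bla; density, 1,500/well; dosing, 5 hr at 37 C, 5% CO2; readout, CellTiter-Glo luminescence after 30 min RT.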

Measured: Potency

CCc1ccccc1
not listed: [8] | [9] | [10]
inactive: all other assays above

CCCCCCCCOc1ccc(C(=O)O)cc1
not listed: [9] | [10]
inactive: all other assays above

CCOC(=O)c1ccc(OCCN2C[C@H](O)[C@@H](O)[C@H](O)[C@H]2CO)cc1
not listed: [9] | [10]
inactive: all other assays above

CC(C)COCC(CN(Cc1ccccc1)c1ccccc1)N1CCCC1 (configuration not stated)
inactive: [3] | [4]
active: [6] 23.7 µM

C=CC(=O)OCC1CC2CC1C1CCC(COC(=O)C=C)C21 (configuration not stated)
inactive: [3] | [4] | [8]
active: [6] 54.5 µM

CN(C)CCN1C(=O)c2ccccc2N(C)c2ccccc21
not listed: [7] | [9] | [10]
inactive: all other assays above

Oc1cccc(O)c1O
inactive: [1] | [3] | [4] | [6] | [8]

O=C1Cc2cc(Cl)ccc2N1
not listed: [9] | [10]
inactive: all other assays above

CC(C)C=O
not listed: [9] | [10]
inactive: all other assays above

Cc1ccccc1S
not listed: [9] | [10]
inactive: all other assays above

Clc1cc(Cl)nc(Cl)n1
not listed: [9] | [10]
inactive: all other assays above

c1ccc(C[n+]2cccc3ccccc32)cc1
inactive: [3] | [4] | [5] | [6] | [8] | [7]

CCOC(=O)/C=C/C(=O)OCC
not listed: [9] | [10]
inactive: all other assays above

CC(C)(C)C(=O)C(=O)O
not listed: [9] | [10]
inactive: all other assays above

C=C(C)[C@@H]1CCC2=CCC[C@@H](C)[C@]2(C)C1
inactive: [3] | [4] | [5] | [8] | [7]

OC(CCN1CCCC1)(c1ccccc1)C1CCCCC1 (configuration not stated)
not listed: [7] | [9] | [10]
inactive: all other assays above

CC(CO)CO
not listed: [9] | [10]
inactive: all other assays above

CCC(C)COC(=O)CC(C)C (configuration not stated)
inactive: [1] | [3] | [4] | [5] | [7]

O=C(O)CCc1nc(-c2ccccc2)c(-c2ccccc2)o1
not listed: [9] | [10]
inactive: all other assays above

O=Cc1c2ccccc2c(Cl)c2ccccc12
inactive: [1] | [2] | [3] | [4] | [5] | [8]

Nc1ccc(N=Nc2ccccc2)c(N)c1
inactive: [2] | [3] | [4] | [6] | [8]

CN1C(=O)N(c2ccccc2Br)Cc2cnc(Nc3ccc4c(c3)OCC(CO)O4)nc21 (configuration not stated)
active: [6] 54.5 µM
inactive: [3] | [4] | [8]

CC1=C(CC=O)C(C)(C)CCC1
not listed: [4]
inactive: all other assays above

CC(C)(c1ccccc1)c1ccccc1
not listed: [4]
inactive: all other assays above

CC(O)c1ccccc1 (configuration not stated)
not listed: [4]
inactive: all other assays above

CC1(C)S[C@@H]2[C@H](NC(=O)C(c3ccccc3)S(=O)(=O)O)C(=O)N2[C@H]1C(=O)O (some centres not stated)
not listed: [4]
inactive: all other assays above

Cc1[nH]cnc1CN1CCc2c(c3ccccc3n2C)C1=O
not listed: [4]
inactive: all other assays above

Cc1ccc(OC(=O)c2ccccc2O)cc1
not listed: [1] | [2] | [4]
inactive: all other assays above

C=CCc1ccccc1OCC(O)CNC(C)C (configuration not stated)
not listed: [4]
inactive: all other assays above

Cc1ccc(C(C)(C)O)cc1
not listed: [4]
inactive: all other assays above

O=C(O)C[C@H](NC(=O)OCc1ccccc1)C(=O)O
not listed: [4]
inactive: all other assays above

Cc1cc(O)c(C)c(C)c1O
active: [1] 29.8 µM
not listed: [2] | [4]
inactive: all other assays above

CCC(=O)C1CC(C(C)C)CC=C1C (configuration not stated)
not listed: [4]
inactive: all other assays above

C[C@H]1C[C@H](O)c2ccsc2S1(=O)=O
not listed: [4]
inactive: all other assays above

O[C@@H]1CO[C@H]2[C@@H]1OC[C@@H]2O
not listed: [4]
inactive: all other assays above

Oc1cccc(Nc2ccccc2)c1
not listed: [4]
inactive: all other assays above

CCOC(C)=O
not listed: [4]
inactive: all other assays above

CCOC(=O)[C@H](CCc1ccccc1)N[C@@H](C)C(=O)N(CC(=O)O)C1Cc2ccccc2C1
active: [8] 19 µM
not listed: [4]
inactive: all other assays above

CN1C(=O)OC(C)(C)C1=O
not listed: [4]
inactive: all other assays above

C=C1C[C@@]23CC[C@H]4[C@@](C)(CCC[C@@]4(C)C(=O)O[C@@H]4O[C@H](CO)[C@@H](O)[C@H](O)[C@H]4O)[C@@H]2CC[C@]1(O[C@@H]1O[C@H](CO)[C@@H](O)[C@H](O[C@@H]2O[C@H](CO)[C@@H](O)[C@H](O)[C@H]2O)[C@H]1O[C@@H]1O[C@H](CO)[C@@H](O)[C@H](O)[C@H]1O)C3
not listed: [2] | [4]
inactive: all other assays above

O=C(/C=C/c1ccccc1)OCCc1ccccc1
not listed: [4]
inactive: all other assays above

OCCN1CCN(CCCN2c3ccccc3Sc3ccc(Cl)cc32)CC1
inactive: [1] | [3] | [4]
active: [2] 23.9 µM

CC(C)(O)c1ccc(CNC(=O)c2cccnc2Oc2ccc3nonc3c2)cc1
not listed: [4]
inactive: all other assays above

CC(=O)OCC(=O)NCCCOc1cccc(CN2CCCCC2)c1
not listed: [4]
inactive: all other assays above

CN1CCCC(n2nc(Cc3ccc(Cl)cc3)c3ccccc3c2=O)CC1 (configuration not stated)
active: [7] 12 µM
not listed: [1] | [2] | [4]
inactive: all other assays above

CC(C)=CCC1C(=O)N(c2ccccc2)N(c2ccccc2)C1=O
not listed: [4]
inactive: all other assays above

NCCNCCO
not listed: [2] | [4]
inactive: all other assays above

CCC(C)(C)OC
not listed: [4]
inactive: all other assays above

O=C(CCCN1CC=C(n2c(=O)[nH]c3ccccc32)CC1)c1ccc(F)cc1
not listed: [4]
inactive: all other assays above

C[C@@H]1CN(CCCn2c3ccccc3c3ccccc32)C[C@H](C)N1
active: [1] 26.6 µM | [2] 23.9 µM
inactive: [3] | [4] | [8] | [7]

O=c1[nH]c2ccc(Cl)cc2o1
not listed: [4]
inactive: all other assays above

CCCCCCCCC(CCCCCC)C(=O)O (configuration not stated)
inactive: [3] | [9] | [5] | [6]
active: [10] 54.9 µM | [8] 49 µM

N#CCc1ccc(Cl)cc1Cl
not listed: [4]
inactive: all other assays above

CC(C)C[C@H](NC(=O)[C@H](CCc1ccccc1)NC(=O)CN1CCOCC1)C(=O)N[C@@H](Cc1ccccc1)C(=O)N[C@@H](CC(C)C)C(=O)[C@@]1(C)CO1
inactive: [3] | [9] | [10] | [8] | [7]
active: [5] 0.75 µM | [6] 1.19 µM
